Tests used:
Assay in all cases: PBM binding z-score (relative to random genomic background probes); higher = stronger binding; sequences stand for … in GC…GCGATTGACAGCGTAGAATGAAGG
[1] = system: FXR:RXRa (NR concentration 270 nM, RXRa partner concentration 90 nM)
Procedure, shortened: (§1)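 Binding z-scores were set against random background probes. The data came from custom Agilent 4×180K protein-binding microarrays carrying double-stranded probes with 34-nt variable regions, incubated 1 h with ligand-free nuclear receptor dimers. Partner-specific antibodies detected binding, and scanned fluorescence was regression-normalized.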

[2] = system: LXRa:RXRa (NR concentration 270 nM, RXRa partner concentration 90 nM)
Procedure, shortened: as §1

[3] = system: LXRa homodimer (NR concentration 270 nM)
Procedure, shortened: as §1

[4] = system: LXRb:RXRa (NR concentration 270 nM, RXRa partner concentration 90 nM)
Procedure, shortened: as §1

[5] = system: LXRb homodimer (NR concentration 270 nM)
Procedure, shortened: as §1

[6] = system: PPARa:RXRa (NR concentration 270 nM, RXRa partner concentration 90 nM)
Procedure, shortened: as §1

[7] = system: PPARg:RXRa (NR concentration 180 nM, RXRa partner concentration 90 nM)
Procedure, shortened: as §1

[8] = system: PPARg:RXRa 270nM:90nM, anti-RXR (NR concentration 270 nM, RXRa partner concentration 90 nM)
Procedure, shortened: as §1

[9] = system: PPARg:RXRa 30nM:10nM, anti-RXR (NR concentration 30 nM, RXRa partner concentration 10 nM)
Procedure, shortened: as §1

[10] = system: PPARg:RXRa 90nM:30nM, anti-RXR (NR concentration 90 nM, RXRa partner concentration 30 nM)
Procedure, shortened: as §1

Sequence | PBM binding z-score [1] | PBM binding z-score [2] | PBM binding z-score [3] | PBM binding z-score [4] | PBM binding z-score [5] | PBM binding z-score [6] | PBM binding z-score [7] | PBM binding z-score [8] | PBM binding z-score [9] | PBM binding z-score [10]
CCTGCTAGATCATGGTCAGCTAATCTACAGTATG | -0.747 | -0.678 | -0.68 | -0.476 | -0.922 | -0.672 | 0.0409 | -0.513 | -0.306 | -0.269
TCTAGTTGGTCAAAGGTCACAGACTCGAAATGCG | 6.15 | 6.04 | 3.48 | 5.55 | 1.44 | 6.87 | 11.5 | 10 | 10.8 | 11.2
GATACAGGGTCAAGGCCAGAGGACGCGTATTGAT | 6.78 | 4.13 | -0.101 | 3.54 | -0.0333 | 5.49 | 6.03 | 5.55 | 2.01 | 4.12
CAAACTAGGCCACAGAGGTCAAAGTCCGTGCGTA | 5.06 | 5.36 | 5.33 | 5.13 | 0.98 | 5.87 | 7.19 | 6.39 | 4.5 | 5.82
TCTATTAGTTGATTAGGGCAACCAAAACAGCGGA | 0.762 | 0.673 | 0.188 | 0.699 | 0.773 | 1.06 | 0.435 | 2.01 | 3.9 | 2.83
TGGCCTAGGTCATTCAGGGGCCAGTATAGAAAGC | 4.69 | 3.39 | 0.183 | 2.3 | 0.0581 | 3.59 | 2.15 | 2.33 | 0.133 | 1.5
GCATATAGGTAATACAGGGTGAAAGTCCGATTGT | 0.317 | 0.746 | -0.223 | 0.369 | -0.0682 | 1.92 | 1.44 | 1.47 | 0.819 | 0.965
GCGACTGGGGCAAAGCAGGTTACCTTAAGGTTGG | 0.232 | 0.16 | -0.422 | 0.247 | -0.607 | 1.31 | 0.947 | 1.35 | -0.661 | 0.437
ATCTCTAGGTAAAGATAGTGCAGTGAATGCAAAT | 0.222 | 1.16 | 0.00124 | 0.147 | 0.236 | 0.141 | 0.354 | 0.233 | 0.0457 | 0.565
TCTTATAGATCAGCAGGTTAAGAAAGCTGGCCAA | 0.0686 | 0.24 | -0.273 | 0.335 | -0.379 | 0.481 | -0.154 | 1.43 | 2.63 | 2.09
TCTAGCAAGCCAGAGGGTCACTCAAGAGGTACGG | 0.763 | 0.684 | -0.557 | 1.04 | -1.21 | 2 | 0.737 | 1.3 | 1.51 | 1.28
CACCCTAGGTCAGGGCCAGTATAGGAGGAACGTT | 1.9 | 2.6 | 0.74 | 1.2 | -0.00593 | 2.24 | 1.36 | 1.08 | -0.0218 | 0.354
GGAACGAGGGCATTCGAGTTGAAAGCATGGCGAT | 1.15 | 2.67 | -0.268 | 0.406 | -1.04 | 1.85 | 0.762 | 0.887 | -0.332 | 0.259
CAAACTAGGTCACCGGAAGGTCAAAGTGCGCATG | 6.51 | 6.25 | 5.26 | 5.66 | 1.52 | 6.36 | 9.79 | 7.84 | 5.91 | 7.97
TCTTGTAGATCAAAGATTAAGAAAGCCGAAGCCT | 0.277 | 0.499 | -0.302 | 0.245 | -0.0264 | 1.12 | 1.55 | 3.63 | 3.56 | 3.75
CCGAGTGGGGCATAAGGTTACCATAAGCCAGCCC | 0.498 | 1.86 | -0.512 | 0.83 | -1.04 | 2.05 | 2.19 | 3.09 | 1.06 | 2.66
ATATGTAGGTTATCGTGTCATTCAGTTTGCGCAT | 0.97 | 1.3 | 0.641 | 1.5 | 0.855 | 3.55 | 5.76 | 5.11 | 2.48 | 4.38
GCTAATTGGTCAGTAAAAGGTCACACACCGGTCG | 3.55 | 4.31 | 5.15 | 4.41 | 1.19 | 4.8 | 3.38 | 4.52 | 2.45 | 3.96
TAGCCTAGGTCATTCAGGGGCCAGTATCGAAAGC | 4.39 | 3.78 | 0.945 | 3.2 | 1.1 | 3.76 | 1.95 | 2.11 | 0.0848 | 0.958
CAAACTAGGTCACGAAAGGTCCAAGTCGAATGAC | 4.78 | 3.96 | 0.544 | 2.73 | 0.334 | 5.45 | 8.99 | 7.44 | 4.78 | 7.28
ACTAGTAGGCCAAGTTTGGGTCACTCAAACAAAG | 0.368 | 0.0962 | -0.261 | 0.884 | -0.17 | 2.34 | 2.17 | 2.27 | 0.504 | 1.13
ATCTCTCGGTAACAAGTTCAGTGAAAGAGAGGAC | 0.379 | 0.429 | 0.428 | 0.549 | 0.942 | 0.533 | 0.157 | 0.369 | 0.251 | 0.484
CCTAGCAGGCCCATCTGGGTCACTCAAGGCTTGA | 0.338 | 0.486 | -0.426 | 0.484 | -1.16 | 1.7 | 0.158 | 0.743 | -0.909 | -0.217
GTACCAAGGTGAATAGGTCGTTGAAGAGTAGGCG | 1.03 | 0.815 | 0.077 | 0.828 | -0.492 | 2.34 | 1.56 | 2.06 | 0.379 | 1.17
TAGCCTAGGTGATGGGCCAGTATACCACGCGAAC | -0.85 | -0.73 | -0.59 | -0.909 | -0.955 | -0.386 | 0.501 | 0.427 | -0.547 | -0.0568

Sequence | PBM binding z-score [1] | PBM binding z-score [2] | PBM binding z-score [3] | PBM binding z-score [4] | PBM binding z-score [5] | PBM binding z-score [6] | PBM binding z-score [7] | PBM binding z-score [8] | PBM binding z-score [9] | PBM binding z-score [10]
GCGACTGGGGCAAAGCAGGTTACTATAAGGTTGG | 0.109 | 0.31 | -0.478 | 0.342 | -0.602 | 1.4 | 1.31 | 1.5 | 0.185 | 1.06
TCTTGTAGATTAAAGGTTAAGAAAGCCGAAGCCT | 1.25 | 1.98 | 0.568 | 1.82 | 0.134 | 3.56 | 5.78 | 6.6 | 6.85 | 7.33
CCTTACGGGTCACTGACAGGTTGTAGCATTTGGA | 5.1 | 3.61 | 0.156 | 3.17 | -0.356 | 4.93 | 4.26 | 4.06 | 0.971 | 2.97
AGAACGAGGGCACGCTGAGTTGTTAGCAGAGTAG | 0.878 | 0.882 | -0.742 | 0.17 | -1.13 | 2.18 | 1.94 | 1.79 | 0.32 | 1.16
ATCGAAAGGTCGAAGATGAGTATACCCACCCGAA | 3.83 | 3.21 | 0.43 | 2.41 | 0.732 | 4 | 2.52 | 2.37 | 1.04 | 1.8
AGTCAAAGTTCAGAACGAGGTAACGTAAAGCACG | 4.06 | 3.73 | 1.34 | 1.78 | 0.533 | 3.26 | 4.48 | 4.72 | 1.77 | 4.12
CCGAGTAGGTTATGGGGCATTCATGCAACGGTGA | 0.225 | 0.548 | -0.0106 | 0.797 | -0.214 | 2.26 | 3.65 | 4.6 | 3.02 | 4.44
CGAACTAGGTCAAGGACAGTGAGTCTCCGCACGC | 3.12 | 1.84 | -0.202 | 0.891 | -0.739 | 4.6 | 7.31 | 6.21 | 3.52 | 5.83
ATACTAAGGTGATCGTGAGGTCGTTGATACTAAC | 2.4 | 2 | 0.85 | 1.55 | 0.314 | 2.07 | 0.615 | 0.774 | 0.762 | 0.566
AGAACGAGGGCAAGGAGTTGATAGCACGGGTGGC | 0.193 | 0.0802 | -0.479 | -0.441 | -0.879 | 1.2 | 1.25 | 1.06 | -0.111 | 0.543
TGAATGAGCTTATAAGATCAGGGAACGTTGCAAA | -0.538 | -0.891 | -0.553 | -0.584 | -0.76 | -0.485 | -0.117 | -0.382 | 0.0852 | -0.46
TAGCCTAGGTCATTCACGGGCCAGTATAGAAAGC | 4.64 | 3.74 | 0.702 | 2.48 | 0.779 | 3.36 | 2.05 | 2.19 | 0.448 | 1.74
TGTATTAGTTGATTAGGGCAACCGAAACAGCGGA | 0.242 | 0.0777 | 0.397 | 0.234 | 1.3 | 0.484 | 0.304 | 0.782 | 0.748 | 0.794
ATACCTAGGTGATCGTGAGGTCGTTGATACTAAC | 1.53 | 1.12 | 0.563 | 1.35 | 0.0825 | 1.55 | 0.632 | 0.766 | 0.387 | 0.954
TCATATAGGTAGAGGTGAAAGTCGAACGATATGA | 0.743 | 0.996 | -0.23 | 0.833 | -0.246 | 2.43 | 1.96 | 3.02 | 3.6 | 3.28
CGAACTAGGTCAAGGACAGTGCATCTCCGCACGC | 3.37 | 2.49 | 0.582 | 1.38 | -0.386 | 4.35 | 7.23 | 6.31 | 3.38 | 5.86
CCTGCTACGTCATGGTCAGCTAATCTACAGTATG | -0.508 | -0.217 | -0.512 | -0.505 | -0.327 | -0.4 | 0.216 | -0.67 | -0.17 | -0.333
TCTTGTAGACCAACAGGAGGTTAAGAAAGATCGA | -0.287 | 1.22 | 0.0855 | 0.717 | -0.453 | 1.15 | 0.068 | 1.3 | 2.69 | 1.81
ATCTCTAGATAACAAGTTCAGTGAAAGAGAGGAC | 0.459 | 0.495 | 0.398 | 0.384 | 0.4 | 0.365 | 0.657 | 0.541 | 0.363 | 0.315
ATTTCTAGGTAAAAGTTCAGTGAATCCCGAGGAT | 1.14 | 1.71 | 1.53 | 1.49 | 1.12 | 5.27 | 9.08 | 8.85 | 8.73 | 10.6
TCGAATAGGTTACCAATGGGGCATTCAGCTTTCT | 0.65 | 2.61 | -0.377 | 2 | -0.392 | 1.87 | 0.255 | 1.75 | 2.94 | 2.43
AGAACGAGGGCACGCTGAGTTGAAAGCAGAGTAG | 0.945 | 0.542 | -0.955 | 0.276 | -0.933 | 2.38 | 2.11 | 1.77 | 0.0784 | 1.03
GCTTGTGGATCAAGGTTAAGAAAGACTAAGCTAA | 0.286 | 0.783 | -0.433 | 0.442 | -0.254 | 1.52 | 0.82 | 1.79 | 0.395 | 1.24
CCTAGCAGGCCAATCTGGGACACTCAAGGCTTGA | 0.127 | -0.43 | -0.779 | -1.13 | -0.814 | -0.0365 | 0.255 | -0.496 | -0.884 | -0.673

Source: the supplement of paper PMC6555819
